Laboratory results from PubChem BioAssay AID485344 (National Center for Advancing Translational Sciences (NCATS), 2010).
Where “and” joins values, the source holds several entries; their conditions need not be identical. Identical values can stand only once. The whole screen tested about 340,000 compounds, of which about 6,900 (2%) were called active. Cut-off read from the data, not from the text of the source: active = inhibition above about 30%; inactive = below that, where a call was filed. The entries come from a sample that favours actives as a whole.

Biological target: D(2) dopamine receptor (Homo sapiens) (UniProt P14416)
Sequence (P14416 whole entry, looked up): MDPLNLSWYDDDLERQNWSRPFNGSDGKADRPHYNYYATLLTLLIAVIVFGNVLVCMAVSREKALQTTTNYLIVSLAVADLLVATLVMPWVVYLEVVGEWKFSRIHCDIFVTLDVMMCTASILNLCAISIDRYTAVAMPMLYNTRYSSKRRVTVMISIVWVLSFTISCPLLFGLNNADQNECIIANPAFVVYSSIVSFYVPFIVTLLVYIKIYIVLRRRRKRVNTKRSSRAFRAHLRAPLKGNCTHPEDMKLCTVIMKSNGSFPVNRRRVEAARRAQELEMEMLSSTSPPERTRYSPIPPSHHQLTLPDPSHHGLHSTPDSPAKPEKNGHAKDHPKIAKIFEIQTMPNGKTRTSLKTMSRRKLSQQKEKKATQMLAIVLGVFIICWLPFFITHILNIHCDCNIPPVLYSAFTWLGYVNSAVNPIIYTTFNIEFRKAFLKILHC
Test: HTS Assay for Allosteric Antagonists of the Human D2 Dopamine Receptor: Primary Screen for Antagonists; note: 0% is about no effect
Settings: HEK293 TREx D2 cells, calcium flux, dopamine EC80; at 10 µM; active compounds read high
Procedure, shortened: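 Tetracycline-induced HEK293 T-REx cells expressing D2 force-coupled to calcium signalling were dye-loaded, exposed to compound for 180 s, then challenged with an EC80 of dopamine; calcium flux was followed kinetically for a further 180 s.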

inhibition, active:
CC(C)=CCC/C(C)=C/C(=O)O 55.4%, O=C1C2CCCN2C(=O)N1CCCCN1CCN(c2cccc(C(F)(F)F)c2)CC1 (stereo unspecified) 106%, CC(C)c1ccc(NC(=O)Cn2ncc3ccccc32)cc1 32.4%, OC(COCc1ccco1)CN1CCN(c2ccccc2)CC1 (stereo unspecified) 74.4%, OCCC1CN(Cc2cccc(O)c2)CCN1CCc1ccccc1 (stereo unspecified) 54.8%, S=C(Nc1ccc(Br)cc1)NC1CCN(Cc2ccccc2)CC1 109%, CCOC(=O)C1CCCN(CCSc2ccc(C)cc2)C1 (stereo unspecified) 43.5%, COc1ccccc1OCCNCC(O)COc1cccc2[nH]c3ccccc3c12 (stereo unspecified) 59.1% and 51.5%, CCOc1ccc(Br)cc1S(=O)(=O)N1CCC(C(=O)O)CC1 39.3%, COc1cc(OC)c2ccc(=O)oc2c1C(CCN1CCN(c2ccccc2)CC1)c1ccc2c(c1)OCO2 (stereo unspecified) 94%, Cc1cccc(NC(=O)C2CCCN(C(=O)Nc3ccc(F)cc3)C2)c1C (stereo unspecified) 36%, OCCC1CN(Cc2cccc(OC3CCCC3)c2)CCN1Cc1ccsc1 (stereo unspecified) 65.5%, COC(=O)c1ccc(CN(c2ccccc2OC)S(=O)(=O)c2cccs2)o1 36%, CC(=O)N1c2ccc(S(=O)(=O)N(C)CC(=O)N(C)Cc3ccccc3)cc2CC1C (stereo unspecified) 36.2%, CCOC(=O)c1cc2sccc2n1Cc1ccc(C#N)cc1 31.1%, COc1ccc(C2C(C#N)=C(N)Oc3n[nH]c(C)c32)cc1CN1CCN(c2ccc(F)cc2)CC1 (stereo unspecified) 53.9%, CCCn1nc(C(=O)Nc2ccc3nc(C)sc3c2)c2ccccc2c1=O 31%, CCOCc1c(C(=O)N2CCN(Cc3ccc(Br)s3)CC2)oc2ccccc12 32.1%, CN(C)CCOC(=O)C(c1ccccc1)C1(O)CCCC1 (stereo unspecified) 58.6%, CCCC(C)NC(=O)C1CCN(C(=O)C2CC(=O)N(c3ccc(C)cc3)C2)CC1 (stereo unspecified) 33%, CC(C)=C(NC(=O)c1ccccc1)C(=O)N/N=C(\C)c1ccccc1O 62.7%, O=C(c1ccc(Br)o1)N1CCN(CCOc2ccccc2)CC1 86.3%

inhibition, inactive:
CN1CCN(CCNC(=O)Nc2ccc([N+](=O)[O-])cc2)CC1 11.3%, CCc1ccc(N2CC(C(=O)N3CCCCCC3)CC2=O)cc1 (stereo unspecified) -11.6%, Cc1cc(C)nc(NC(=O)c2cccc([N+](=O)[O-])c2)c1 14.3%, CC(=O)c1cnc(-c2ccccc2)s1 -11.4%, Cc1cc(C)cc(-c2nnc(SCC(=O)NC3CC3)o2)c1 5.88%, Cc1cc(C)cc(C(=O)NCC(=O)OCC(=O)N2CCCCC2)c1 1.51%, CC(C)CCN1CCN(Cc2ccc(C(F)(F)F)cc2)CC1CCO (stereo unspecified) 14.1%, COC(=O)CCC(=O)N1CCCC(CO)(Cc2ccccc2)C1 (stereo unspecified) 3.17%, Cc1ccc(C)c(NC(=O)COC(=O)CSc2ccccc2)c1 -6.28%, O=C1c2ccccc2C(=O)N1CCC#Cc1ccc2cc(C3(O)CCCCC3)oc(=O)c2c1 -4.36%, COc1ccc(-c2c(C#Cc3ccccc3)c3ccccc3n2C)cc1 9.11%, O=C(NCCCN1CCOCC1)c1ccc(N2CCCC2)c([N+](=O)[O-])c1 -5.74%, Nc1cc(N)nc(SCC(=O)Nc2cccc(S(=O)(=O)N3CCCCC3)c2)n1 3.49%, CCO[C@H]1OC(C(=O)N2CCOCC2)=C[C@@H](c2ccc3c(c2)OCO3)[C@@H]1CCCO 2.11%, COc1ccc(OC)c(NC(=S)N2CCc3ccccc3C2)c1 16.6%, O=C(NC1CCCCCC1)C1CCN(C(=O)c2ccc(Cl)cc2)CC1 -21.8%, Nc1c(C(=O)OCC(=O)Nc2ccc(OC(F)F)cc2)[nH]c(=O)[nH]c1=O 0.0124%, CN1CCN(S(=O)(=O)c2cccc(C(=O)Nc3sccc3C#N)c2)CC1 0.535%, CCOc1ccc(NC(=O)CN(C)C(=O)Cn2c(=O)cnc3ccccc32)cc1OCC 6.33%, CCCC(=O)Nc1ncnc2c1ncn2[C@@H]1O[C@@H]2OP(=O)(O)OC[C@H]2[C@H]1OC(=O)CCC -4.97%, O=C(NNC(=O)c1cc(-c2ccccc2Cl)nc2ccccc12)c1csc(N2CCOCC2)n1 4.74%, CC(Sc1ncnc2c1cnn2-c1ccccc1)C(=O)Nc1ccc(N2CCOCC2)cc1 (stereo unspecified) 8.83%, CNS(=O)(=O)c1cccc(C(=O)OCCCC(=O)c2ccccc2)c1 -4.56%, O=C(NCc1ccccc1CN1CCCC1)C1CCN(S(=O)(=O)c2ccc(Cl)cc2)CC1 9.19%, O=C(/C=C/c1cccc([N+](=O)[O-])c1)OCC(=O)N1CCOCC1 13.9%, CC(=O)c1ccc(OCCCC(=O)Nc2ccc(C)c(S(=O)(=O)N3CCOCC3)c2)cc1 6.79%, COc1cccc(-c2nn(C)c3sc(C(=O)N4CCN(c5ccccc5)CC4)cc23)c1 -14.9%, CCN(c1ccccc1)S(=O)(=O)c1cc(C(=O)NCc2ccccn2)ccc1C -6.91%, Cc1cc(OCCCN2CCN(Cc3ccccc3)CC2)ccc1[N+](=O)[O-] -14.3%, CN1CCN(CCCCOc2cccc3ccccc23)CC1 15.6%, CCN(CC(=O)Nc1ccc(S(=O)(=O)N2CCCC2)cc1)CC(=O)Nc1cccc(OC)c1 -1.82%, O=C(OCC(=O)N1CCOCC1)c1ccc2ccccc2c1 -1.03%, CCOC(=O)COc1cc(O)c2c(=O)cc(-c3ccccc3)oc2c1 3.55%, O=S(=O)(NCCCN1CCOCC1)c1ccc(F)c(Cl)c1 26.5%, Cc1ccc(CC(=O)N(C)CC(=O)N(CC(C)C)c2c(N)n(CC(C)C)c(=O)[nH]c2=O)cc1C 15%, CCn1cc(C(=O)NCc2ccc3c(c2)OCO3)c2cc(OC)c(OC)cc2c1=O -9.78%, O=C(NCC(c1ccco1)N1CCc2ccccc21)c1cccc(F)c1 (stereo unspecified) 5.81%, O=C(Cc1cc(=O)[nH][nH]1)N/N=C/c1ccccc1[N+](=O)[O-] 11.1%, OCCNCc1cccc(OCc2ccccc2Cl)c1 1.43%, CC(=O)Nc1ccc(-c2csc(NC(=O)Nc3ccccc3)n2)cc1 0.929%, COc1ccc(C2CC(=O)NC(=O)C2)cc1 -28.9%, Cc1cc(NC(=O)COc2ccc([N+](=O)[O-])cc2)no1 -5.38%, CCCCN(C(=O)CSCC(=O)Nc1ccc(OC)cc1)c1c(N)n(CCC)c(=O)[nH]c1=O 9.85%, O=C(Cn1nnc(-c2ccccc2)n1)NC(=O)NC1CCCC1 -8.79%, Nn1c(SCC(=O)Nc2nccs2)nnc1-c1ccco1 3.93%, Cc1ccc(S(=O)(=O)N2CCOCC2)cc1NC(=O)COC(=O)c1cnccn1 -7.64%, COc1cccc(CNC(=O)CCC2CCCN(C(=O)c3ccoc3C)C2)c1 (stereo unspecified) -10.4%, CCN(CC(=O)Nc1ccccc1C(=O)NC1CC1)Cc1cccs1 0.568%, Cc1c(C(=O)NNC(=O)c2ccncc2)oc2ccccc12 13.9%, CN(C)C(=O)c1ccc(NC(=O)COC(=O)c2cc3c(s2)CCCCC3)cc1 -7.26%, CC1CCC(NC(=O)CNC(=O)c2ccc3ccccc3c2)CC1 (stereo unspecified) -11%, CC(C)CCN1CCC(C)(NC(=O)c2ccccc2)C1=O (stereo unspecified) 3.51%, Cc1cc(C)cc(NC(=S)NCc2ccc(F)cc2)c1 17.7%, COc1ccc(CN2CCCC(N3CCc4ccccc4C3)C2)c(O)c1 (stereo unspecified) -20%, CC(C)(C)OC(=O)Nc1ccc([C@@H](NC(=O)OC(C)(C)C)C(=O)OC(C)(C)C)cc1 5.44%, Cc1cc(C)c(S(=O)(=O)N2CCC(C(=O)OCc3c(C)noc3C)CC2)c(C)c1 7.04%, Cn1c(CCN2CCCCCC2)nc2cc(NC(=O)Nc3ccccc3)ccc21 0.502%, CC(C)(c1ccccc1)c1ccc(OCCN2CCCC2)cc1 0.0464%, COc1ccc(S(=O)(=O)NCC(c2ccc(C)cc2)N2CCN(C)CC2)cc1OC (stereo unspecified) -15.8%, Cc1ccnc(NS(=O)(=O)c2ccc(NC(=O)c3ccc(S(=O)(=O)N4CCOCC4)cc3)cc2)n1 -5.53%, CCOC(=O)c1cn(CC(=O)Nc2ccc(C(C)C)cc2)nn1 -8.92%, CC(=O)Nc1ccc(SC[C@H](Cc2ccccc2)N2CC[C@@H](C)CCC2=O)cc1 6.05%, CCOc1ncccc1C(=O)OCC(=O)Nc1cccc(S(=O)(=O)N2CCCCCC2)c1 -2.34%, CCOc1cc(/C=C/C(=O)OCC(=O)NCCN2C(=O)CSC2=O)ccc1OCC(C)C 2.85%, CCOC(=O)c1ccc(NC(=O)C2CC(=O)Nc3nc4ccccc4n32)cc1 (stereo unspecified) -12.3%, COc1ccc([C@@H]2[C@@H]3C(=O)N(C(C)(C)C)C(=O)[C@@H]3[C@]3(Cc4ccccc4)C(=O)N(c4cccc(Br)c4)C(=O)N23)cc1 -3.44%, COc1cccc(OCc2cc(C(=O)N3CCN(C(=O)c4ccco4)CC3)no2)c1 -3.13%, CCOc1ccccc1N1CCN(C(=O)COc2ccc3c(C)cc(=O)oc3c2)CC1 20.8%, CN1CCN(c2ccc(NC(=O)c3cc(Cl)c4c(c3)OCCO4)cc2)CC1 -8.36%, CCN(C(=O)CN1C(=O)/C(=C/c2ccc(F)cc2)SC1=S)C1CCS(=O)(=O)C1 (stereo unspecified) -6.17%, Cc1ccc(S(=O)(=O)N2CCOCC2)cc1C(=O)Nc1ccccc1N1CCCC1 3.22%, N#Cc1ccc(C2=CC(=O)C[C@H](c3ccc(Cl)cc3)C2)cc1 -1.65%, CCc1ccccc1OCC(=O)Nc1ccc(C)c(S(=O)(=O)N2CCCCCC2)c1 -4.67%, O=C(O)c1ccccc1C(=O)Nc1ccccc1[N+](=O)[O-] 7.04%
